In PubChem BioAssay (NCI):
This is part of a sample that, as a whole, favours compounds with a hit. Of some 79,000 tested, about 15% had one in any assay. A number with no mark means an inactive call. The source made the active and inactive calls. Rule as the data show it: active = growth inhibition above about 70%; inactive = the rest.

Tests used:
[1] = NCI Yeast Anticancer Drug Screen. Data for the rad52 strain (AID 147);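 also: 0% = growth of vehicle-treated control cultures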; settings: S. cerevisiae rad52 mutant growth inhibition, stronger effect = higher value
Outline: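 Compounds are applied to a genetically defined yeast strain lacking normal DNA damage repair, and inhibition of growth is expressed relative to cultures given vehicle only.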

[2] = NCI Yeast Anticancer Drug Screen. Data for the wt1 strain (AID 149);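 also: 0% = growth of vehicle-treated wt1 cultures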; settings: S. cerevisiae wt1 strain (SPY 50644) growth inhibition, stronger effect = higher value
Outline: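 Yeast wt1 strain exposed to compounds; growth inhibition measured relative to vehicle-treated controls.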

[3] = NCI Yeast Anticancer Drug Screen. Data for the rad50EPP+ strain (AID 151);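 also: 0% = growth of vehicle-treated control cultures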; settings: S. cerevisiae rad50 mutant strain, stronger effect = higher value
Outline: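 Compounds were applied to the rad50EPP+ yeast strain, which bears a defined DNA repair alteration, and growth inhibition was determined relative to vehicle-treated cultures.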

[4] = NCI Yeast Anticancer Drug Screen. Data for the mgt1 strain (AID 153); settings: S. cerevisiae mgt1 mutant growth inhibition, stronger effect = higher value
Outline: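 Strain: mgt1 yeast, one of a set carrying defined DNA damage repair or cell cycle control alterations. Compound-treated growth compared with vehicle.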

[5] = NCI Yeast Anticancer Drug Screen. Data for the rad50 strain (AID 155);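 also: 0% = growth of vehicle-only cultures of the same strain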; settings: S. cerevisiae rad50 strain growth inhibition, stronger effect = higher value
Outline: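 Yeast carrying a defined DNA repair defect were exposed to test compounds, and growth was compared with vehicle-treated controls to give percent inhibition.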

[6] = NCI Yeast Anticancer Drug Screen. Data for the mec2-1 strain (AID 157); settings: S. cerevisiae mec2-1 strain, stronger effect = higher value
Outline: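 Strain: mec2-1 (DNA repair/cell cycle alteration). Compound exposure, then growth measured; inhibition expressed relative to vehicle.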

[7] = NCI Yeast Anticancer Drug Screen. Data for the rad14 strain (AID 159);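 also: 0% = growth of vehicle-treated control cultures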; settings: S. cerevisiae rad14 strain growth inhibition, stronger effect = higher value
Outline: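 Yeast cells carrying a defined DNA-repair defect were exposed to compounds, and growth inhibition was calculated relative to vehicle-treated control cultures.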

[8] = NCI Yeast Anticancer Drug Screen. Data for the sgs1 mgt1 strain (AID 161);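 also: 0% = growth of cultures given vehicle only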; settings: S. cerevisiae sgs1 mgt1 strain, stronger effect = higher value
Outline: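 Test agents were incubated with a DNA-repair-mutant yeast strain. Growth was then read and compared against vehicle-treated controls.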

[9] = NCI Yeast Anticancer Drug Screen. Data for the CLN2oe strain (AID 163);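 also: 0% = growth of vehicle-only control cultures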; settings: S. cerevisiae CLN2oe strain, stronger effect = higher value
Outline: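 Growth of a genetically modified yeast strain is measured after compound exposure and compared with cultures given vehicle alone.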

[10] = NCI Yeast Anticancer Drug Screen. Data for the cln2 rad14 strain (AID 165);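 also: 0% = growth equal to vehicle treated cultures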; settings: S. cerevisiae cln2 rad14 strain, stronger effect = higher value
Outline: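 Compounds are applied to the cln2 rad14 yeast strain, and growth is then compared with that of vehicle-treated cultures to give inhibition.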

[11] = NCI Yeast Anticancer Drug Screen. Data for the bub3 strain (AID 167); settings: S. cerevisiae bub3 mutant strain, stronger effect = higher value
Outline: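 Compounds were applied to a genetically altered yeast strain carrying a cell-cycle control defect. Growth inhibition was scored against vehicle-treated controls.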

[12] = NCI Yeast Anticancer Drug Screen. Data for the wt2 strain (AID 169);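 also: 0% = growth of vehicle-treated yeast cultures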; settings: S. cerevisiae wt2 strain growth inhibition, stronger effect = higher value
Outline: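 This strain belongs to a panel of yeast strains with defined genetic alterations in DNA damage repair or cell cycle control. Compounds are applied, and growth inhibition is measured against vehicle-treated cultures.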

[13] = NCI Yeast Anticancer Drug Screen. Data for the mlh1 strain (AID 171);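 also: 0% = growth of vehicle-treated control cultures of the same strain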; settings: S. cerevisiae mlh1 strain growth inhibition, stronger effect = higher value
Outline: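 Growth of the mutant yeast strain after compound exposure, expressed as inhibition relative to vehicle-only controls.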

[14] = NCI Yeast Anticancer Drug Screen. Data for the sgs1 strain (AID 173);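 also: 0% = growth of vehicle-only control cultures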; settings: S. cerevisiae sgs1 mutant, stronger effect = higher value
Outline: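 Growth of a yeast strain bearing a defined genetic alteration is measured after compound treatment. Inhibition is expressed relative to vehicle-only controls.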

[15] = NCI Yeast Anticancer Drug Screen. Data for the mlh1 rad18 strain (AID 175); settings: S. cerevisiae mlh1 rad18 strain growth inhibition, stronger effect = higher value
Outline: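 Read-out is yeast growth inhibition, calculated against vehicle-only controls. The compound was applied to a strain engineered with DNA damage repair alterations.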

[16] = NCI Yeast Anticancer Drug Screen. Data for the rad18 strain (AID 177); settings: S. cerevisiae rad18 mutant growth inhibition, stronger effect = higher value
Outline: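 Growth of the mutant yeast strain after compound exposure, normalised to vehicle-only cultures.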

[17] = at 5.0 µM (retest, dose inferred, filed as 0.5)
[18] = at 50.0 µM (retest, dose inferred, filed as 5.0)

Molecule `Cc1ccc2[nH]c3c(C)c4cc[n+](C)cc4c(C)c3c2c1` has a growth inhibition ([1]; at 1.2 µM) of 25%, a growth inhibition ([1]; at 3.7 µM) of 14% and a growth inhibition ([1]; at 11.0 µM) of 34%. The growth inhibition ([1]; at 33.0 µM) was 89% (active), the growth inhibition ([1]; at 100.0 µM) was 97% (active) and the growth inhibition ([2]; at 1.2 µM) was -6%. For the same molecule, the growth inhibition ([2]; at 3.7 µM) was -12%, the growth inhibition ([2]; at 11.0 µM) was -10% and the growth inhibition ([2]; at 33.0 µM) was 6%. For the same molecule, the growth inhibition ([2]; at 100.0 µM) was 79% (active), the growth inhibition ([3]; at 1.2 µM) was 35% and the growth inhibition ([3]; at 3.7 µM) was 21%. For the same molecule, the growth inhibition ([3]; at 11.0 µM) was 31%, the growth inhibition ([3]; at 33.0 µM) was 49% and the growth inhibition ([3]; at 100.0 µM) was 88% (active). For the same molecule, the growth inhibition ([4]; at 1.2 µM) was -18%, the growth inhibition ([4]; at 3.7 µM) was -15% and the growth inhibition ([4]; at 11.0 µM) was -23%. For the same molecule, the growth inhibition ([4]; at 33.0 µM) was 47%, the growth inhibition ([4]; at 100.0 µM) was 94% (active) and the growth inhibition ([5]; at 1.2 µM) was 12%. The growth inhibition ([5]; at 3.7 µM) was 16%, the growth inhibition [5, 17] was 22% and the growth inhibition ([5]; at 11.0 µM) was 26%. For the same molecule, the growth inhibition ([5]; at 33.0 µM) was 83% (active), the growth inhibition [5, 18] was 91% (active) and the growth inhibition ([5]; at 50.0 µM) was 85.6% (active). For the same molecule, the growth inhibition ([5]; at 100.0 µM) was 95% (active), the growth inhibition ([6]; at 1.2 µM) was -2% and the growth inhibition ([6]; at 3.7 µM) was 19%. It also gave a growth inhibition [6, 17] of 15%, a growth inhibition ([6]; at 11.0 µM) of 8% and a growth inhibition ([6]; at 33.0 µM) of 55%. For the same molecule, the growth inhibition [6, 18] was 71% (active), the growth inhibition ([6]; at 50.0 µM) was 79.8% (active) and the growth inhibition ([6]; at 100.0 µM) was 94% (active). The growth inhibition ([7]; at 1.2 µM) was 16%, the growth inhibition ([7]; at 3.7 µM) was 6% and the growth inhibition ([7]; at 11.0 µM) was -8%. The growth inhibition ([7]; at 33.0 µM) was 41%, the growth inhibition ([7]; at 100.0 µM) was 90% (active) and the growth inhibition [8, 17] was 13%. For the same molecule, the growth inhibition [8, 18] was 8%, the growth inhibition ([8]; at 50.0 µM) was 85.7% (active) and the growth inhibition ([9]; at 1.2 µM) was 42%. It also gave a growth inhibition ([9]; at 3.7 µM) of 37%, a growth inhibition ([9]; at 11.0 µM) of 36% and a growth inhibition ([9]; at 33.0 µM) of 63%. The growth inhibition ([9]; at 100.0 µM) was 95% (active), the growth inhibition [10, 17] was 30% and the growth inhibition [10, 18] was 37%. It also gave a growth inhibition ([10]; at 50.0 µM) of 62.3%, a growth inhibition ([11]; at 1.2 µM) of 10% and a growth inhibition ([11]; at 3.7 µM) of 24%. The growth inhibition [11, 17] was 12%, the growth inhibition ([11]; at 11.0 µM) was 23% and the growth inhibition ([11]; at 33.0 µM) was 51%. For the same molecule, the growth inhibition [11, 18] was 81% (active), the growth inhibition ([11]; at 50.0 µM) was 65.6% and the growth inhibition ([11]; at 100.0 µM) was 95% (active). For the same molecule, the growth inhibition ([12]; at 1.2 µM) was 3%, the growth inhibition ([12]; at 3.7 µM) was -19% and the growth inhibition ([12]; at 11.0 µM) was -15%. The growth inhibition ([12]; at 33.0 µM) was 49%, the growth inhibition ([12]; at 100.0 µM) was 95% (active) and the growth inhibition ([13]; at 1.2 µM) was 7%. The growth inhibition ([13]; at 3.7 µM) was 25%, the growth inhibition ([13]; at 11.0 µM) was 14% and the growth inhibition ([13]; at 33.0 µM) was 61%. For the same molecule, the growth inhibition ([13]; at 100.0 µM) was 94% (active), the growth inhibition ([14]; at 1.2 µM) was 1% and the growth inhibition ([14]; at 3.7 µM) was -21%. For the same molecule, the growth inhibition ([14]; at 11.0 µM) was 22%, the growth inhibition ([14]; at 33.0 µM) was 54% and the growth inhibition ([14]; at 100.0 µM) was 93% (active). The growth inhibition [15, 17] was 14%, the growth inhibition [15, 18] was 72% (active) and the growth inhibition ([15]; at 50.0 µM) was -26.9%. For the same molecule, the growth inhibition ([16]; at 1.2 µM) was -11%, the growth inhibition ([16]; at 3.7 µM) was -1% and the growth inhibition ([16]; at 11.0 µM) was 1%. The growth inhibition ([16]; at 33.0 µM) was 37% and the growth inhibition ([16]; at 100.0 µM) was 93% (active).
